Reference: ChEMBL document CHEMBL2218924, “A broad activity screen in support of a chemogenomic map for kinase signalling research and drug discovery” (Biochem J, 2013)

Columns and labels:
[1] = target: Platelet-derived growth factor receptor alpha (Homo sapiens) (UniProt P16234); details: at 1 µM
[2] = target: Platelet-derived growth factor receptor alpha (Homo sapiens) (UniProt P16234); details: at 10 µM
[3] = target: Platelet-derived growth factor receptor beta (Homo sapiens) (UniProt P09619); details: at 1 µM
Chain of Platelet-derived growth factor receptor beta (Homo sapiens) (P09619 whole entry): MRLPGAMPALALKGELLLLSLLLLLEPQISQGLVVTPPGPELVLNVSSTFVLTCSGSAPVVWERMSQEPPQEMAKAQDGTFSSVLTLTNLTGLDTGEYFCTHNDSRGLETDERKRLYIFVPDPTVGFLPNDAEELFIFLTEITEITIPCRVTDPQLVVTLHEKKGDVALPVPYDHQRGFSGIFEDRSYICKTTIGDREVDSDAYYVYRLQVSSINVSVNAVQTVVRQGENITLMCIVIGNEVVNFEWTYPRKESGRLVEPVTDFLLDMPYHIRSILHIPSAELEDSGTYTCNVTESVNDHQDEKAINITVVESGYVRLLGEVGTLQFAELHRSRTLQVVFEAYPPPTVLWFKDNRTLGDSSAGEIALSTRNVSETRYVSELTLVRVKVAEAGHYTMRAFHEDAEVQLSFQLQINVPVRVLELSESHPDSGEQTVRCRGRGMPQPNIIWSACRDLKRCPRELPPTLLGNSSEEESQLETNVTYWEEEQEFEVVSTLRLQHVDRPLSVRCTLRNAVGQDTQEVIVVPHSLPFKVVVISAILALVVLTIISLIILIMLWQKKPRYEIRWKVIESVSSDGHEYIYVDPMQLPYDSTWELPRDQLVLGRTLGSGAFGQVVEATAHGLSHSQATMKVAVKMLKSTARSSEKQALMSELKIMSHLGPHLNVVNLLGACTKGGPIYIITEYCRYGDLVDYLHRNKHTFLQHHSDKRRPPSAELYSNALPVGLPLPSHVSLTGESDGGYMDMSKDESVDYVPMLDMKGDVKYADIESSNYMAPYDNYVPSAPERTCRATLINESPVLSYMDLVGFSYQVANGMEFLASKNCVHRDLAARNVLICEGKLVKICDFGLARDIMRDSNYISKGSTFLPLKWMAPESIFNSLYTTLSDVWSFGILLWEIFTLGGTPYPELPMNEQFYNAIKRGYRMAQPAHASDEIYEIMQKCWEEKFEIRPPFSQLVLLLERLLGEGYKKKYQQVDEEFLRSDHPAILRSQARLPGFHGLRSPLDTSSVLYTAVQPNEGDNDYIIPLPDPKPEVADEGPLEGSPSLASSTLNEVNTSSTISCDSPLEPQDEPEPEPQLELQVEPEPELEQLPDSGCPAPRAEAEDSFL

[4] = target: Platelet-derived growth factor receptor beta (Homo sapiens) (UniProt P09619); details: at 10 µM
[5] = target: RAC-gamma serine/threonine-protein kinase (Homo sapiens) (UniProt Q9Y243); details: at 1 µM
Chain of RAC-gamma serine/threonine-protein kinase (Homo sapiens) (Q9Y243 whole entry): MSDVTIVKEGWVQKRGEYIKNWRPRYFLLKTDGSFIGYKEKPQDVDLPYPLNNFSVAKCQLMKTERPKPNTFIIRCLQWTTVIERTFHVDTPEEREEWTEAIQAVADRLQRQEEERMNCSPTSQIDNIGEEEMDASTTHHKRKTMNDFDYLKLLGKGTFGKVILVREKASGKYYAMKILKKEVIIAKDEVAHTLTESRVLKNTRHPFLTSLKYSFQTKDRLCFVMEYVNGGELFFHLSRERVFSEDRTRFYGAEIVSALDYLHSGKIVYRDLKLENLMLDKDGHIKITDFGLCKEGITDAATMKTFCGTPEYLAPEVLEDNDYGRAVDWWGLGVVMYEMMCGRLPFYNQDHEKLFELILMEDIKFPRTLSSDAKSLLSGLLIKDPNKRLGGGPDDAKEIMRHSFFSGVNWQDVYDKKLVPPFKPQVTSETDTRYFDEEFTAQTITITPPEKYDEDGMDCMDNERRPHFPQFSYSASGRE

[6] = target: RAC-gamma serine/threonine-protein kinase (Homo sapiens) (UniProt Q9Y243); details: at 10 µM
[7] = target: T1, 3-phosphoinositide-dependent protein kinase 1 (Homo sapiens) (UniProt O15530); details: at 1 µM
T1 sequence (whole entry): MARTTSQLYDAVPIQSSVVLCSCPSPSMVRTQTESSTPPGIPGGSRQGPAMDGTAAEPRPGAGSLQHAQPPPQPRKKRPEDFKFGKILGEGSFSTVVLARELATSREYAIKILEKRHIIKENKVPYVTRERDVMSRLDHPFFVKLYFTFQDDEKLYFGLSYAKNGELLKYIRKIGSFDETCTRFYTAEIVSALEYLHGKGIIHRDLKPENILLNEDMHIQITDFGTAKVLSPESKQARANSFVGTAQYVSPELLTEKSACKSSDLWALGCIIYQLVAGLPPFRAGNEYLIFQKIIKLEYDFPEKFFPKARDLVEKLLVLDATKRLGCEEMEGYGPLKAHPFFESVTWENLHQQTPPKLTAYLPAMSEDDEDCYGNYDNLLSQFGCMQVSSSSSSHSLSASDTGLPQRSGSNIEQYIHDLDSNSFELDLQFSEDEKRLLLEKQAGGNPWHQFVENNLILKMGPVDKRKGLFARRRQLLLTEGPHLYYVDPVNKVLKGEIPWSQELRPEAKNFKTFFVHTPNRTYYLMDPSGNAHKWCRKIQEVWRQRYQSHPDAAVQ

[8] = target: T1, 3-phosphoinositide-dependent protein kinase 1 (Homo sapiens); details: at 10 µM
[9] = target: cAMP-dependent protein kinase catalytic subunit alpha (Homo sapiens) (UniProt P17612); details: at 1 µM
[10] = target: cAMP-dependent protein kinase catalytic subunit alpha (Homo sapiens) (UniProt P17612); details: at 10 µM

Chain of Platelet-derived growth factor receptor alpha (Homo sapiens) (P16234 whole entry): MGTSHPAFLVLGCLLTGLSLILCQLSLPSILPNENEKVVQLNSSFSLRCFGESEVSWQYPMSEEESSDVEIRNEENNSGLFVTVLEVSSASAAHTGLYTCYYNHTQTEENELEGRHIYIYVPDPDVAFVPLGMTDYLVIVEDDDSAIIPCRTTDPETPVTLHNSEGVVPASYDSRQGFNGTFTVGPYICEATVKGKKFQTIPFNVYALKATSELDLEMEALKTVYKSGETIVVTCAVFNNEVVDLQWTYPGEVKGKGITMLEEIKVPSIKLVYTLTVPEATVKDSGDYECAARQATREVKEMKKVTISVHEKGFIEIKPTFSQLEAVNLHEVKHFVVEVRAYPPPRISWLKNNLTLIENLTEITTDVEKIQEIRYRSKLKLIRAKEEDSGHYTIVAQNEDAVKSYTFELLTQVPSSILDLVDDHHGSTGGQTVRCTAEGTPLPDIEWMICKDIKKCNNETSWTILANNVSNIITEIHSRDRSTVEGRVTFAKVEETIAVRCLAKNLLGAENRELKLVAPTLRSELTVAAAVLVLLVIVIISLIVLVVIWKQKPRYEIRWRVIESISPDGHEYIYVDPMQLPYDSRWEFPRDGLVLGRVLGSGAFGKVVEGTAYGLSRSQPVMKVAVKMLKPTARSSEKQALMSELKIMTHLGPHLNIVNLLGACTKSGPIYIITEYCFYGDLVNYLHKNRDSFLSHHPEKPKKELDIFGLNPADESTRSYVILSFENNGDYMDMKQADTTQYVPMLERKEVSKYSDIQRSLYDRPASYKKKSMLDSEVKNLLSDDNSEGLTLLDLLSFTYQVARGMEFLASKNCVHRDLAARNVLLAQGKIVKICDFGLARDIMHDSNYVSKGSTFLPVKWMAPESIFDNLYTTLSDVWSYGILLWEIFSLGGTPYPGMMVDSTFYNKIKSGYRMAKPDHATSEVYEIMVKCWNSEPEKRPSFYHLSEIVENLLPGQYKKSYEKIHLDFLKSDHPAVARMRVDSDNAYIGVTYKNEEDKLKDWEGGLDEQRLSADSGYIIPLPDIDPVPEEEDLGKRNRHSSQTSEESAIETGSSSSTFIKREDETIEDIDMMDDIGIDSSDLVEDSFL

| Compound | residual activity [1] [%] | residual activity [2] [%] | residual activity [3] [%] | residual activity [4] [%] | residual activity [5] [%] | residual activity [6] [%] | residual activity [7] [%] | residual activity [8] [%] | residual activity [9] [%] | residual activity [10] [%] |
| --- | --- | --- | --- | --- | --- | --- | --- | --- | --- | --- |
| CN(C)S(=O)(=O)c1ccc2c(c1)/C(=C/c1cc3c([nH]1)CCCC3)C(=O)N2 | 33 | 29 | 80 | 90 | 92 | 88 | – | – | – | – |
| CCOC(=O)c1c(C)[nH]c(/C=C2\C(=O)Nc3ccccc32)c1C | 43 | 45 | 90 | 92 | – | – | – | – | – | – |
| CC(C)(C)n1nc(Cc2cccc3ccccc23)c2c(N)ncnc21 | 116 | 72 | 99 | 71 | 92 | 44 | 108 | 117 | 34 | 8 |
| COc1ccc(-c2cnc3c(-c4ccsc4)cnn3c2)cc1 | 99 | 92 | – | – | – | – | – | – | 80 | 82 |
| O=C1Cc2c([nH]c3ccc([N+](=O)[O-])cc23)-c2ccccc2N1 | 109 | 112 | 107 | 100 | 118 | – | 45 | 45 | – | – |
| O=C1Nc2ccc(Cl)cc2/C1=C/c1cc(Cl)c(O)c(Cl)c1 | 60 | 10 | 75 | 25 | 96 | 80 | – | – | 68 | 66 |
| O=C(CCCc1ccc(-c2ccccc2F)cc1)Nc1ccc(O)cc1 | 103 | – | 102 | 125 | 109 | 87 | 105 | 90 | 107 | 128 |
| Cn1c2ccccc2c2c3c(c4c5ccccc5n(CCC#N)c4c21)CNC3=O | 98 | 76 | – | – | – | – | 6 | 6 | – | – |
| c1ccc(-c2cnc(Nc3ccc(OCCN4CCCC4)cc3)s2)cc1 | 7 | 1 | 3 | 0 | – | – | 113 | 114 | 78 | 133 |
| Nc1ncnc2c1c(-c1ccc(Oc3ccccc3)cc1)cn2C1CCCC1 | 17 | 4 | 54 | 6 | 98 | 71 | 104 | 95 | 85 | 88 |
| N#C/C(=C\c1ccc(O)c(O)c1)C(=O)NCc1ccccc1 | 122 | 100 | – | – | – | 83 | – | – | 76 | 75 |
| COc1ccc2c(c1)c(C1=C(c3c[nH]c4ccccc34)C(=O)NC1=O)cn2CCCN(C)C | 106 | 66 | – | 63 | 30 | 9 | 62 | 14 | 37 | 17 |
| CCN(CC)CCNC(=O)c1c(C)[nH]c(/C=C2\C(=O)Nc3ccc(Cl)cc32)c1C | 2 | 1 | 1 | 1 | 79 | 33 | 78 | 39 | 81 | – |
| COc1cc2ncnc(Nc3cccc(Cl)c3)c2cc1OC | 104 | 87 | 102 | 103 | 112 | – | – | – | 111 | 101 |
| CCCCc1c(-c2ccc(OC)cc2)[nH]c2nccnc12 | 105 | 111 | 104 | 105 | 119 | – | 70 | 65 | 86 | – |
| O=C(c1cc2cc(O)ccc2[nH]1)c1cc2cc(O)ccc2[nH]1 | 46 | 6 | 35 | 6 | – | – | 79 | 23 | 74 | – |
| COc1cc2c(cc1OC)-c1n[nH]c(Nc3cccc(F)c3)c1C2 | 2 | 1 | 11 | 1 | – | 109 | 104 | 106 | – | 98 |
| O=C1NC(=O)c2c1c1c3ccccc3[nH]c1n1cncc21 | 96 | 92 | 88 | 92 | 84 | 64 | 56 | 39 | 82 | 88 |
| CCCC(=O)Oc1ccc2[nH]c(C(=O)c3cc4ccccc4[nH]3)cc2c1 | 108 | 85 | 99 | 93 | 102 | 103 | – | – | 88 | 89 |
| O=C(O)/C=C/c1cc(Br)c(Br)c(Br)c1Br | 100 | 103 | – | – | 105 | 61 | 107 | 99 | 96 | 71 |

| Compound | residual activity [1] [%] | residual activity [2] [%] | residual activity [3] [%] | residual activity [4] [%] | residual activity [5] [%] | residual activity [6] [%] | residual activity [7] [%] | residual activity [8] [%] | residual activity [9] [%] | residual activity [10] [%] |
| --- | --- | --- | --- | --- | --- | --- | --- | --- | --- | --- |
| Cn1sc(=O)n(Cc2ccccc2)c1=O | 100 | 100 | – | – | 85 | 84 | – | – | 91 | 89 |
| Oc1cccc(-c2nc(N3CCOCC3)c3oc4ncccc4c3n2)c1 | 127 | – | – | 98 | 95 | 95 | – | – | 95 | 85 |
| NC(=O)Nc1sc(-c2ccc(F)cc2)cc1C(N)=O | 41 | 20 | 89 | 55 | 85 | 55 | 57 | 17 | 92 | 82 |
| COc1cc2nccc(Oc3ccc(NC(=S)NC(=O)c4ccccc4C)cc3)c2cc1OC | 7 | 2 | 31 | 9 | 94 | 72 | – | – | 90 | – |
| O=C(c1ccccc1)c1ccc(N2CCOCC2)cc1O | 113 | 92 | 116 | 99 | – | – | – | – | 69 | 81 |
| NCCNc1ncc(C(N)=O)c(Nc2cccc(C(F)(F)F)c2)n1 | 107 | 74 | – | – | – | 43 | – | – | 114 | 141 |
| O=C(Nc1ccc(Cl)cc1)c1ccccc1NCc1ccncc1 | 39 | 7 | 46 | 4 | – | – | – | – | – | – |
| Nc1ncnc2[nH]nc(Nc3ccc(F)cc3)c12 | 105 | 111 | 107 | 109 | – | 71 | 92 | 40 | – | 77 |
| CC(C)(C)c1nc2c3ccc(F)cc3c3c(=O)[nH]ccc3c2[nH]1 | 102 | – | – | – | 60 | 63 | 3 | 1 | – | – |
| Cc1cc(C)c(/C=C2\C(=O)Nc3ccccc32)[nH]1 | – | – | – | – | 101 | – | – | – | – | – |
| Nc1ncnc2c1cnn2-c1ccccc1 | – | 101 | – | – | – | 73 | – | 87 | – | – |
| COc1ccc(CNC(=O)Nc2ncc([N+](=O)[O-])s2)cc1 | – | – | 101 | 100 | – | – | – | – | 109 | – |
| O=C1NC(=O)C(c2cn(CCCO)c3ncccc23)=C1c1cnccn1 | – | – | – | 96 | 98 | 89 | – | – | – | – |
| N#Cc1c(NC(=O)c2cccc3ccccc23)sc2c1CCCC2 | – | – | – | 92 | – | 81 | – | – | – | 91 |
| O=C1C(Cl)=C(N2C(=O)CCC2=O)C(=O)c2ccccc21 | – | – | 95 | 93 | 89 | 87 | – | – | 95 | 84 |
| CC(C)c1nn(-c2c(Cl)cccc2Cl)c2nc(Cc3ccc(OCCO)cc3)[nH]c(=O)c12 | – | – | 103 | 105 | 93 | 89 | 101 | 99 | 90 | 89 |
| Nc1nccc(-c2c(-c3ccc(F)cc3)ncn2C2CCNCC2)n1 | – | – | – | – | – | – | – | – | – | 64 |
| CN([C@@H](Cc1ccc(OS(=O)(=O)c2cccc3cnccc23)cc1)C(=O)N1CCN(c2ccccc2)CC1)S(=O)(=O)c1cccc2cnccc12 | – | – | – | 98 | – | 60 | – | – | – | – |
| CCCCc1c(-c2ccc(O)cc2)[nH]c2nccnc12 | – | – | – | – | – | – | 60 | 31 | – | – |
| O=S(=O)(c1cccc2cnccc12)N1CCCNCC1 | – | – | – | – | – | 55 | – | – | 53 | 17 |

| Compound | residual activity [1] [%] | residual activity [2] [%] | residual activity [3] [%] | residual activity [4] [%] | residual activity [5] [%] | residual activity [6] [%] | residual activity [7] [%] | residual activity [8] [%] | residual activity [9] [%] | residual activity [10] [%] |
| --- | --- | --- | --- | --- | --- | --- | --- | --- | --- | --- |
| O=c1cc(N2CCOCC2)oc2c1ccc1ccccc12 | – | – | 98 | – | 111 | 102 | – | – | 101 | 104 |
| O=C1NC(=O)C(c2cn(CCCn3ccnc3)c3ccccc23)=C1Nc1ccccc1 | – | – | – | – | 50 | 15 | 39 | 8 | 69 | 43 |
| O=S(=O)(NCCNC/C=C/c1ccc(Br)cc1)c1cccc2cnccc12 | – | – | – | – | 31 | 4 | – | – | 2 | 6 |
| O=c1c(-c2ccc(F)cc2)c(-c2ccncc2)[nH]n1-c1ccc(Cl)cc1 | – | – | 100 | 99 | – | 65 | – | – | – | – |
| O=C(NC(NC(=S)Nc1ccc(F)c([N+](=O)[O-])c1)C(Cl)(Cl)Cl)C(c1ccccc1)c1ccccc1 (stereo unspecified) | – | – | 97 | 96 | 98 | 69 | 103 | 87 | – | – |
| O=C1Nc2ccccc2/C1=C\c1c(Cl)[nH]c2ccccc12 | – | – | – | – | – | – | – | 85 | – | – |
| NC(=O)c1ccc(-c2nc(-c3ccc4c(c3)OCCO4)c(-c3ccccn3)[nH]2)cc1 | – | – | – | 75 | 98 | 94 | – | – | 92 | 96 |
| Fc1ccc(-c2nc3n(c2-c2ccncc2)CCS3)cc1 | – | – | 123 | 128 | – | – | – | – | 94 | 84 |
| O=C1NC(=O)C(c2c[nH]c3ccccc23)=C1c1c[nH]c2ccccc12 | – | 77 | – | 83 | 100 | 36 | 71 | 18 | – | 55 |
| Nc1n[nH]c2nc3ccccc3nc12 | – | – | – | – | 87 | 93 | – | 85 | – | – |
| COc1cc2nccc(Oc3ccc(NC(=O)Nc4cc(C)on4)c(Cl)c3)c2cc1OC | – | – | 13 | 2 | – | – | – | – | 108 | 98 |
| O=C(Nc1nc2ccccc2n1CCN1CCOCC1)c1cccc([N+](=O)[O-])c1 | – | – | 104 | 81 | 103 | 84 | 104 | 81 | – | 80 |
| Nc1nc(Nc2ccc(S(N)(=O)=O)cc2)nn1C(=O)c1c(F)cccc1F | – | – | 108 | 82 | 110 | – | 68 | 21 | – | – |
| O=C1Cc2c([nH]c3ccc(Br)cc23)-c2ccccc2N1 | – | – | – | – | – | – | – | – | 89 | 94 |
| CSc1nc(-c2ccc(F)cc2)c(-c2ccnc(NC(C)c3ccccc3)c2)[nH]1 (stereo unspecified) | – | – | – | – | – | – | – | – | 101 | 133 |
| N#C/C(=C1/Nc2ccccc2S1)c1ccnc(NCCc2cccnc2)n1 | – | – | – | – | 89 | 16 | – | – | – | – |
| O=c1cc(N2CCNCC2)oc2c(-c3ccccc3)cccc12 | – | – | 99 | 88 | 85 | 85 | – | – | 72 | 83 |
| CC(C)[C@H](CO)Nc1nc(Nc2cc(N)cc(Cl)c2)c2ncn(C(C)C)c2n1 | – | – | – | 92 | – | – | – | – | 93 | 87 |
